Screening results deposited in PubChem by The Scripps Research Institute Molecular Screening Center.
A selection: hits, their analogues and other compounds. The true share with any hit is near 3.5%.
GPR151 ag – activators of human GPR151; Q8TDV0; PathHunter beta-arrestin GPR151 cells, luminescence; activation, % at 11.2 µM; hit rate 1% among 650,000; AID 1508602; in the data active means activation above about 4.9%;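 further: 0% = median of compound wells and 100% = cells with positive control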
FBW7 act – activators of human E3 ligase FBW7; normalized activity (activation), % at 26.1 µM; AID 1259310; Q969H0; hit rate 0.13% among 650,000; AlphaScreen FBW7–phospho-cyclin E peptide binding, activator screen; in the data active means normalized activity above about 1.9%;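 further: purified mutant Fbw7 with reduced substrate affinity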
MITF inh – inhibitors of human MITF. AlphaScreen MITF homodimerization, bead proximity signal. AID 1259374. inhibition, % at 2.6 µM. O75030. hit rate 0.91% among 650,000; in the data active means inhibition above about 50%;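 further: 0% = vehicle wells with protein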
Target sequence (O75030 whole entry, looked up): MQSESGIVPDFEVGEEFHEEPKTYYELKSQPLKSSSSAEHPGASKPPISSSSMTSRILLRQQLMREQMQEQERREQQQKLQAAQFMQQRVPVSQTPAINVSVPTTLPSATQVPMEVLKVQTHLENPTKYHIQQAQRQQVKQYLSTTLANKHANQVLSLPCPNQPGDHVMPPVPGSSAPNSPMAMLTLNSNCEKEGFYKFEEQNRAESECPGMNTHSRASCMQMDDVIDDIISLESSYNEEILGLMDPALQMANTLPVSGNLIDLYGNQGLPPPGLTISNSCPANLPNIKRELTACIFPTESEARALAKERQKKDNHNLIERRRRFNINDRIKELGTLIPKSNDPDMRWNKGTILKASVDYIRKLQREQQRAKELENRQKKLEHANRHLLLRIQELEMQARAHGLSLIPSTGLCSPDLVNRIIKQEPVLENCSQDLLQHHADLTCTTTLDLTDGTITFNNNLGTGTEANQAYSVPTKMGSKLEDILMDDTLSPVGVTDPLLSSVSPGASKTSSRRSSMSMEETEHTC
TEAD-YAP inh – TEAD-YAP interaction inhibition. HEK-TIYL cells, TEAD-Gal4/YAP UAS-luciferase luminescence. inhibition, % at 9.12 µM. AID 1259422. hit rate 1.4% among 640,000; in the data active means inhibition above about 32%;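 further: 0% = median of test compound wells and 100% = reference inhibitor wells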
MITF inh conf – human MITF inhibition, confirmation; shares compounds with MITF inh; AlphaScreen MITF homodimerization, biotin/His-MITF beads; inhibition, % at 2.6 µM; hit rate 16% among 4,700;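 active means inhibition above a cutoff derived from the DMSO control wells, cut at about 28% in these data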;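 further: 0% = MITF dimer wells with DMSO only; inhibitors lower the bead chemiluminescence by keeping MITF from dimerizing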
AlphaScreen DR – optically interferes with AlphaScreen signal in dose response; shares compounds with MITF inh; AlphaScreen optical interference counterscreen, cell-free; IC50, µM; hit rate 6% among 480; AID 1259373; call rule not given here
AS interf ctr – optically interferes with AlphaScreen signal; shares compounds with MITF inh; LysRS AlphaScreen counterscreen, signal interference, triplicate; inhibition, % at 2.6 µM; hit rate 7.6% among 4,700; AID 1259376;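 active means inhibition above a cutoff derived from the DMSO control wells, cut at about 30% in these data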
Active calls of the source: *.

Screening Cc1cc(Cl)c(OCCCN2CCN(C)CC2)c(Br)c1 returned GPR151 ag -0.3, FBW7 act 0.1, MITF inh 65.1*, TEAD-YAP inh -6.2, MITF inh conf -4.4 and AS interf ctr -5.8.
`COCCNCCOc1c(Cl)cc(C)cc1Br` gave GPR151 ag -0.5, FBW7 act -0.3, MITF inh 64.0*, TEAD-YAP inh -2.9, MITF inh conf 11.1 and AS interf ctr 12.7.
`CCOc1ccccc1CN1CCc2nnc(CCNC(=O)C3CCOCC3)n2CC1` gave GPR151 ag 1.4, FBW7 act -0.1, MITF inh -0.8 and TEAD-YAP inh -11.9.
`COc1ccc(CN2CCN(C3CCN(Cc4ccccc4)CC3)CC2)cc1OCc1ccccc1` gave GPR151 ag -0.8, FBW7 act -0.1, MITF inh 29.1 and TEAD-YAP inh 4.0.
O=C(NNC(=S)Nc1ccc(Cl)c(Cl)c1)c1ccccn1 was read as GPR151 ag -0.1, FBW7 act -1.0, MITF inh 113.6*, TEAD-YAP inh 39.3*, MITF inh conf 109.9* and AS interf ctr 100.2*.
For CC1=C(C(=O)N2CCC(CCC(=O)N(C)Cc3ccccc3)CC2)OCCO1 the results were GPR151 ag -0.9, FBW7 act -0.1, MITF inh -0.7 and TEAD-YAP inh -11.8.
Screening O=C(NCc1ccc(Cl)s1)C1CC(Cc2ccc(F)cc2)=NO1 (stereo not drawn) returned GPR151 ag 2.5, FBW7 act -0.5, MITF inh 4.3 and TEAD-YAP inh -30.2.
`CC1CCN(C(=O)c2cccc(N3C(=O)C4C5C=CC(C5)C4C3=O)c2)CC1` (stereo not drawn) gave GPR151 ag -0.7, FBW7 act 0.0, MITF inh 4.7 and TEAD-YAP inh -3.6.
For O=C(NC1CCCCC1)c1cnn2c1NC(c1ccc(Br)cc1)CC2C(F)(F)F (stereo not drawn) the results were GPR151 ag 0.6, FBW7 act 1.2, MITF inh 15.0 and TEAD-YAP inh 0.4.
O=C(N/N=C/c1ccc(C(F)(F)F)cc1)c1ccc(O)cc1O was read as GPR151 ag -1.6, FBW7 act -0.1, MITF inh 68.9*, TEAD-YAP inh -13.9, MITF inh conf 6.6 and AS interf ctr 25.0.
For C/C(=N\Nc1nc2ccccc2[nH]1)c1ccccn1 the results were GPR151 ag -4.8, FBW7 act -1.4, MITF inh 105.2*, TEAD-YAP inh 74.2*, MITF inh conf 110.3* and AS interf ctr 99.4*.
COc1ccc2nc3oc(C(=O)NCCCN4CC(C)CC(C)C4)cc3cc2c1 (stereo not drawn) was read as GPR151 ag 1.5, FBW7 act -0.1, MITF inh -0.5 and TEAD-YAP inh -5.8.
CCOC(=O)c1ccc(NC(=O)CSc2ccc(F)cc2)cc1 was read as GPR151 ag -0.5, FBW7 act 0.1, MITF inh 53.9*, TEAD-YAP inh -2.8, MITF inh conf 4.1 and AS interf ctr 12.4.
Screening Cc1ncc2c(c1CNC(=O)Cc1cccs1)CCN(C(=O)C1(C)CCCCC1)C2 returned GPR151 ag -0.8, FBW7 act -0.1, MITF inh 74.0*, TEAD-YAP inh 7.0, MITF inh conf 15.0 and AS interf ctr 9.5.
Screening COCCNCC(=O)Nc1nc(C)cs1 returned GPR151 ag 0.5, FBW7 act -0.1, MITF inh 70.4*, TEAD-YAP inh -1.8, MITF inh conf 15.4 and AS interf ctr 18.6.
`Clc1cc(Br)ccc1OCCCCN1CCNCC1` gave GPR151 ag 0.4, FBW7 act 0.1, MITF inh 55.6*, TEAD-YAP inh 13.6, MITF inh conf -13.1 and AS interf ctr 3.4.
Screening CCOC(=O)c1ccc(CNC2CCN(c3nc(C)c4ccc(OC)cc4n3)CC2)o1 returned GPR151 ag -1.7, FBW7 act 0.0, MITF inh -8.2 and TEAD-YAP inh 1.6.
Screening Fc1ccccc1CN1CCN(CCCc2ccccc2)CC1 returned GPR151 ag -1.6, FBW7 act -0.2, MITF inh 72.8*, TEAD-YAP inh 4.0, MITF inh conf 7.7 and AS interf ctr 3.1.
For CN(C)CCN(C)Cc1cccc2ccccc12 the results were GPR151 ag 0.6, FBW7 act 0.1, MITF inh 59.8*, TEAD-YAP inh 4.0, MITF inh conf -0.5 and AS interf ctr 0.8.
